Data taken from the supplement of paper PMC4723716.
In all, about 3,600 compounds were measured (“viability index relative to DMSO control”: median about 0.81, lowest 2% from about 0.13 on). Only a selection was taken, and the lowest values are over-represented in it overall.

test system: Plasmodium falciparum NF54 stage V gametocytes; test: viability index relative to DMSO control (fraction); higher = less gametocyte killing; conditions: 1.25 µM, incubation time: 72 h
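Further: Saponin-lysis sexual stage assay in serum-free medium: MitoTracker Red CMXRos staining plus saponin, high-content imaging, particle count per well divided by plate mean of DMSO wells.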

| SMILES | viability index |
| --- | --- |
| Cc1cc(Nc2ccc(O)cc2)nc2cccc(O)c12 | 0.735 |
| CCOC(=O)c1ccc(N(C(=O)Cc2c[nH]c3ccccc23)C(C(=O)NC2CCCCC2)c2cccc(OC)c2OC)cc1 (centres undefined) | 0.849 |
| COc1cc2c(cc1OC)C(COc1ccc(F)cc1)N(C(=O)c1ccc(OC(C)C)cc1)CC2 (centres undefined) | 0.66 |
| Cc1c(CN2CCC(N3CCC(C(=O)NC4CC4)CC3)CC2)[nH]c2c(Cl)cccc12 | 0.865 |
| Cc1cc(N2CCC(C)CC2)nc2ccc(NC(=O)c3ccc([N+](=O)[O-])o3)cc12 | 0.12 |
| c1ccc(Nc2nc(-c3ccccn3)cs2)nc1 | 0.0653 |
| COc1cccc(OC)c1C(=O)Oc1cccc2ccc(C)nc12 | 0.706 |
| Cc1cc(NCCCN(C)C)c2ccccc2n1 | 0.888 |
| Cc1nc2ncccn2c1-c1csc(Nc2ccccn2)n1 | 1.06 |
| O=C(O)c1ccc(S(=O)(=O)c2ccc3c(c2)C(=O)N(c2ccc(Sc4ccc([N+](=O)[O-])cc4)cc2)C3=O)cc1 | 0.887 |
| O=[N+]([O-])c1ccc(N2CCCN(C(=S)Nc3ccccc3)CC2)nc1 | 0.0788 |
| Cc1ccnc(Nc2nc(-c3ccccn3)cs2)c1 | 0.0192 |
| O=[N+]([O-])c1ccc2nc(Nc3ccc(Cl)c(Cl)c3)c(Nc3ccc(Cl)c(Cl)c3)nc2c1 | 0.0962 |
| O=[N+]([O-])c1ccc(-c2ccc(C=NNc3nc(Nc4ccccc4)nc(Nc4ccccc4)n3)o2)cc1 | 0.626 |
| COc1ccc2[nH]c(SCC(=O)Nc3cccc(NC(=O)CSc4nc5cc(OC)ccc5[nH]4)n3)nc2c1 | 0.353 |
| S=P(OCC1C(COP(=S)(c2ccccc2)c2ccccc2)C1(Cl)Cl)(c1ccccc1)c1ccccc1 (centres undefined) | 0.562 |
| CC(=NNC(=O)c1ccc(C)cc1)c1ccccn1 | 0.294 |
| C=CCSc1nnc2c(n1)[nH]c1ccc(OCC)cc12 | 0.656 |
| CC(=O)c1ccc(N2CCN(Cc3cc(-c4ccnc5cc(Cl)ccc45)ccc3O)CC2)cc1 | 0.433 |
| CCN1CCC(NC2CCCc3c2[nH]c2ccc([N+](=O)[O-])cc32)CC1 (centres undefined) | 1.07 |
| CCN(CC)Cc1cc(Nc2ccnc3cc(Cl)ccc23)ccc1O | 0.873 |
| CC(=O)N(C1=C(N2CCCC2)C(=O)c2ccccc2C1=O)c1ccc(F)c(F)c1 | 0.743 |
| COc1ccc(C(OCCS(=O)(=O)CCO)(c2ccccc2)c2ccc(OC)cc2)cc1 | 0.0248 |
| CCSC(Cl)=C(NC(=O)c1ccccc1)[P+](c1ccccc1)(c1ccccc1)c1ccccc1 | 0.0362 |
| CC(=O)N(C1=C(N2CCCCC2)C(=O)c2ccccc2C1=O)c1cccc(Cl)c1 | 0.144 |

| SMILES | viability index |
| --- | --- |
| CCOc1ccccc1C1C(C#N)=C(SCC(=O)Nc2ccc(Cl)cc2)NC(C)=C1C(=O)Nc1ccccc1 (centres undefined) | 0.5 |
| COc1ccc(-c2nc(NC(=O)CS(=O)(=O)c3ccccc3)sc2C)cc1 | 1.02 |
| Cc1oc2c(c1C(=O)NCC1CCCO1)C(=O)c1ccccc1C2=O (centres undefined) | 0.195 |
| COc1ccc(S(=O)(=O)N=C2C=C(Nc3ccccc3)C(=O)c3ccccc32)cc1 | 0.232 |
| O=[N+]([O-])c1cc([N+](=O)[O-])c2cccnc2c1Nc1cccc2cccnc12 | 0.209 |
| COc1ccccc1NC1=CC(=NS(=O)(=O)c2ccc(F)cc2)c2ccccc2C1=O | 0.189 |
| CCOC(=O)c1[nH]nc(C(=O)c2ccccc2)c1-c1ccccc1 | 1.27 |
| CC(C)(C)CC(C)(C)c1ccc(O)c(CN2CCN(CCC#N)CC2)c1 | 0.735 |
| CCOC(=O)c1oc2cc(O)c(CC)cc2c(=O)c1-c1ccc2c(c1)OCO2 | 1.09 |
| CC(C)(C)c1ccc(Cn2nnc3c(O)nc(C4CCN(C(=O)c5ccccc5)CC4)nc32)cc1 | 0.736 |
| CC(=O)N(C1=C(N(C)C)C(=O)c2ccccc2C1=O)c1ccc(Cl)cc1 | 0.208 |
| COc1cc(OC)c(NC(=O)C2c3ccccc3C(=O)N(C)C2c2cccs2)cc1Cl (centres undefined) | 0.546 |
| Cc1oc2c(c1C(=O)NC1CCS(=O)(=O)C1)C(=O)c1ccccc1C2=O (centres undefined) | 0.0502 |
| CCC(C)(C)c1ccc(Oc2ccc(NC(=O)c3ccc([N+](=O)[O-])o3)cc2)cc1 | 0.362 |
| CN(C)CCCNc1c2ccccc2nc2ccccc12 | 0.0224 |
| CC1CCN(c2nncc3ccccc23)CC1 | 0.777 |
| Brc1ccc2[nH]c3nc4ccccc4nc3c2c1 | 0.699 |
| Cc1oc2c(c1C(=O)NCCCn1ccnc1)C(=O)c1ccccc1C2=O | 0.0826 |
| COc1cc2nc(Nc3ccc(F)cc3)nc(N)c2cc1OC | 0.787 |
| CCC(=O)N(C1=C(NC)C(=O)c2ccccc2C1=O)C(C)C | 0.601 |
| Oc1ccc2ccccc2c1CNc1nc2ccccc2[nH]1 | 0.865 |
| Cc1[nH]c2ccccc2c1C=Cc1cc[n+](C)cc1 | 1.08 |
| CC(=O)N(C1=C(N(C)C)C(=O)c2ccccc2C1=O)c1ccc(F)cc1 | 0.0453 |
| CCOC(=O)C1CCCN(C(=O)c2c(C)oc3c2C(=O)c2ccccc2C3=O)C1 (centres undefined) | 0.726 |
| COc1ccccc1NC1=CC(=NS(=O)(=O)c2ccccc2)c2ccccc2C1=O | 0.247 |

| SMILES | viability index |
| --- | --- |
| Cc1ccc(-c2nc3cc(NC(=O)c4ccc([N+](=O)[O-])o4)ccc3o2)cc1Br | 0.0755 |
| COc1cccc(C(=O)NC(c2ccc(Cl)cc2)c2cc(Cl)c3cccnc3c2O)c1 (centres undefined) | 0.523 |
| Oc1c(C(Nc2ccccn2)c2ccc(Br)cc2)ccc2cccnc12 (centres undefined) | 1.1 |
| COc1ccc(-c2cnnc(NN=Cc3ccc([N+](=O)[O-])o3)n2)cc1 | 0.0154 |
| CC(=O)N(C1=C(N2CCCC2)C(=O)c2ccccc2C1=O)c1ccc(I)cc1 | 0.879 |
| c1ccc(CNc2nc(-c3ccccn3)nnc2-c2ccccc2)cc1 | 0.374 |
| CCc1ccc2c(c1)C1(NN=C(c3ccc(C)cc3)S1)C(=O)N2 (centres undefined) | 0.127 |
| CC(=NNC(N)=S)C(C)=NNC(N)=S | 0.27 |
| O=c1c(=Cc2ccc(-c3ccc([N+](=O)[O-])cc3Cl)o2)sc2nc3ccccc3n12 | 0.699 |
| O=C(Nc1ccc(Oc2ccc(OC(F)(F)F)cc2)cc1)C1CC1 | 0.693 |
| CC1CCc2c(sc(NC(=O)c3ccccc3F)c2C(=O)NCc2ccccc2)C1 (centres undefined) | 1.42 |
| CC(=O)N(C1=C(N2CCCC2)C(=O)c2ccccc2C1=O)c1cccc(F)c1 | 1 |
| O=C(Nc1ccc(-c2nc3ccccc3[nH]2)cc1)c1ccc(-c2ccc(Cl)cc2)o1 | 0.725 |
| N=c1n(CCN2CCCCC2)c2ccccc2n1CC(O)COc1ccc(Cl)cc1 (centres undefined) | 0.746 |
| CN(C)CCNc1c2c(nc3ccccc13)CCC2 | 0.953 |
| CCOC(=O)C1=C(C)N=c2sc(=Cc3cccc(OCc4cccc5ccccc45)c3)c(=O)n2C1c1ccc(OC)cc1OC (centres undefined) | 0.924 |
| C=CC[n+]1cccc2c3ccccc3ccc21 | 0.706 |
| O=C(Nc1ccc(-c2nc3ccccc3[nH]2)cc1)c1ccc(-c2cccc([N+](=O)[O-])c2)o1 | 0.751 |
| Cc1ccnc(Nc2nc(-c3c(C)nc4sccn34)cs2)c1 | 0.822 |
| FC(F)(F)c1ccc(Nc2nnnc3ccccc23)cc1 | 1.04 |
| CCN(C(C)=O)C1=C(N2CCOCC2)C(=O)c2ccccc2C1=O | 0.538 |
| O=C(CC1OC(=O)c2ccccc21)c1ccc(Cl)cc1 (centres undefined) | 0.496 |
| COc1ccc(NC(=O)NCc2cccn2Cc2ccc(F)cc2)cc1OC | 0.952 |
| O=C(Nc1ccc2oc(-c3ccc(I)cc3)nc2c1)c1ccc([N+](=O)[O-])o1 | 0.0302 |
